The text below walks through data of PubChem BioAssay (NCI).

The panel holds about 83,000 compounds, 20% with a hit somewhere; the sample as a whole holds those more often.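 In brief: 96-well plates, 48 h treatment, single concentration, percent growth endpoint.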 Unmarked numbers belong to inactive results. The source made the active and inactive calls. Rule for the calls: active = growth percent below 10; inactive = the rest.

The assay concerns MDA-MB-468 breast. In words: NCI-60 one-dose screen, 48 h (100 = growth as untreated, 0 = no growth, -100 = all killed). Particulars: 10 µM unless noted.
Take `CCCCCC(=O)O[C@]1(C(C)=O)CCC2C3CCC4=CC(=O)CC[C@]4(C)C3CC[C@@]21C` (stereo not given in full): the growth is -2.63% (active).
With `CC1(C)CC(=O)c2c(nc3ccc(Cl)cc3c2-c2ccccc2)C1` the figure was 92%; with `CCOC(=O)c1cn2ncnc(Oc3ccc(NC(=O)NCCN(CC)CC)c(Cl)c3)c2c1C`, 52.8%; with `Cc1ccc2c(n1)C(=O)C(Cl)=C(Nc1cccc(C(F)(F)F)c1)C2=O`, -65.2% (active).
Consider `C#Cc1nc(C2=C(C)C(=O)/C(=N/OC(C)=O)C2)cs1`, for which the growth is 69.9%.
Consider `O=C(CCn1c[n+](CC(=O)c2ccc(-c3ccccc3)cc2)c2ccccc21)Nc1cccc2cccnc12`, for which the growth was -31.2% (active).
Regarding `O=C(NOCCO)c1ccc2cncn2c1Nc1ccc(I)cc1F`, the growth is 107%.
The result for `CCC(=C(c1ccc(OCCN(CC)CC)cc1)c1ccc(OCCN(CC)CC)cc1)c1ccc(Cl)cc1` reads -79.1% (active); that for `CN(C)CCCC1(c2ccc(F)cc2)OCc2cc(-c3cc4ccccc4s3)ccc21` (stereo not given), -8.95% (active).
The result for `C#C[C@]1(O)CC[C@H]2[C@@H]3CC=C4c5nc(Nc6ncccn6)sc5CC[C@]4(C)[C@H]3CC[C@@]21C` reads 75.5%.
With `COCCOc1cnc2ccn([C@H](C)c3nnc4c(F)cc(-c5cnn(C)c5)cn34)c(=O)c2c1` the figure was 96.7%.
Consider `C=C1C(=O)O[C@H]2[C@H]1CC/C(COC(=O)NCc1ccc(Cn3c(=O)sn(CCCCl)c3=O)cc1)=C\CC[C@@]1(C)O[C@@H]21`, for which the growth was -52% (active).
With `N#CC1(Nc2ccc3c4c(cccc24)CC3)CCCCC1` the figure was -35.3% (active).
With `O=C(COc1ccc(/C=C2\C(=O)Nc3ccc(Cl)cc32)cc1)Nc1ccc(Cl)cc1` the figure was 87.6%.
With `CCC(C)Oc1cc(/C=N/NC(=O)c2cnn3c2NC(c2ccccc2)C3)ccc1OC` (stereo not given) the figure was 19.1%; with `C=C1SC(=Nc2ccccc2Cl)N(C(=O)c2sc3ccccc3c2Cl)C1(C)C`, 50%; with `Nc1c(Cl)cc([N+](=O)[O-])cc1Br`, 92.3%.
As for `Nc1c(C(=O)Nc2ccccc2C(F)(F)F)sc2nc3c(cc12)CCC3`, the growth was 104%.
In the case of `CN(C)CCCn1c2c(c3ccncc3c1=O)C(=O)c1ccccc1-2`, the growth was -16% (active).
The result for `Nc1n[nH]c(-c2cc(Cl)ccc2O)c1-c1ccccc1` reads 83.5%; that for `COc1nccnn1`, 82.9%; that for `COc1ccc(C(=NN=C(N)N)c2ccc(OC)cc2)cc1`, -17.7% (active).
As for `COc1cccc(NC(=O)c2cccc(-c3cc(=O)c4c(OC)c(OC)c(OC)cc4o3)c2)c1`, the growth is 79%.
For `Oc1ccccc1-c1nc2ccccn2c1NCCN1CCOCC1`, the growth was 109%.
In the case of `COc1ccc2nc3cc(Cl)ccc3c(N)c2c1`, the growth was -88.9% (active).
For the compound `O=C(/C=C/c1ccc(Br)cc1)c1ccc(-n2cc(CN3CCN(c4cc5c(cc4F)c(=O)c(C(=O)O)cn5C4CC4)CC3)nn2)cc1`, the growth was 92.2%.
Regarding `CCNC1=CC(=O)c2ncccc2C1=O`, the growth was 43.4%.
The result for `CCCCCCCCCCCCCCCCN=C(CC(=O)O)C(=O)O` reads 95.2%.
The result for `Cn1cc(-c2nn3cc(-c4ccncc4)nc3s2)c2cc(Br)ccc21` reads 74.9%; that for `CC(=O)n1c(-c2ccc(Cl)cc2)nc2c(c1=O)C(c1ccc(Cl)cc1)c1sc3c(Cl)cccc3c1O2` (stereo not given), 5.06% (active).
With `COc1ccc2c(c1)CCCC21C(=O)Nc2c(Cl)cccc21` (stereo not given) the figure was 109%; with `CN(C)CCCOc1ccc(C(=C(c2ccccc2)C2CCCC2)c2ccc(OCCCN(C)C)cc2)cc1`, -78.9% (active); with `COc1ccc(NC(=O)CSc2nnc(-c3ccc4nc(-c5ccc(OC)c(OC)c5)[nH]c4c3)o2)cc1OC`, 92.7%.
As for `O=C1NCC(=O)N(Cc2ccco2)[C@H]1Cc1ccccc1`, the growth was 114%.
With `O=C1Nc2ccccc2/C1=C/c1cccn1C(=O)c1ccc(Cl)s1` the figure was -16.5% (active).
Consider `CC(=O)OC/C=C(/C)C[P+](c1ccccc1)(c1ccccc1)c1ccccc1`, for which the growth is 1.61% (active).
Take `Cc1ccc(/C=N/NC(=O)CSc2nc3ccccc3c(=O)n2Cc2ccc(S(N)(=O)=O)cc2)cc1`: the growth was 81.2%.
As for `Cc1ccc(NC(=O)Nc2cccnc2)cc1NC(=O)Nc1cccnc1`, the growth is 71%.
With `CC(=O)c1c(C)[nH]c(-c2nc3ccc(N4CCN(C)CC4)cc3[nH]2)c1-c1ccc(OCC2CCOCC2)cc1` the figure was 11.4%; with `NC(=S)N/N=C/C(=O)O`, 37.7%.
